Experimental data as given in PubChem BioAssay AID1159580 (chemical genetic matrix, 2015).
In all, about 5,500 compounds went through this assay and about 2,000 (36%) were called active. Roughly 18% stayed inconclusive and do not appear here. Rule as the data show it: active = normalized growth mostly below about 0.91 (no sharp cut-off); inconclusive = no clear call, values can overlap the other calls; inactive = mostly above about 0.92. The list shows a part of the results.

Experiment: chemical genetic growth profiling, strain panel (AID 1159580);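 also: tested at 20 µM; growth read once vehicle control cultures reached saturation at 30 °C; 1 = growth at the plate median or of vehicle wells; lower values mean less growth of the strain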
Conditions: S. cerevisiae deletion strains, growth OD

Measured: normalized growth

O=S(=O)(c1cc(Cl)ccc1Cl)N1CCc2ccccc2C1
inactive: locus YAR019C, strain CDC15, active compounds read low 0.98 | locus YBL105C, strain PKC1, active compounds read low 0.977 | locus YBR135W, strain CKS1, active compounds read low 0.971 | locus YBR136W, strain MEC1, active compounds read low 0.983 | locus YBR160W, strain CDC28, active compounds read low 0.982 | locus YDL017W, strain CDC7, active compounds read low 0.982 | locus YDL028C, strain MPS1, active compounds read low 0.976 | locus YDL101C, strain DUN1, active compounds read low 0.981 | locus YDL108W, strain KIN28, active compounds read low 0.98 | locus YDL132W, strain cdc53, active compounds read low 0.973 | locus YDL214C, strain PRR2, active compounds read low 1.02 | locus YDR052C, strain DBF4, active compounds read low 0.983 | locus YDR054C, strain cdc34, active compounds read low 0.977 | locus YDR226W, strain ADK1, active compounds read low 0.978 | locus YDR477W, strain SNF1, active compounds read low 1.02 | locus YER123W, strain YCK3, active compounds read low 1 | locus YER133W, strain GLC7, active compounds read low 1.02 | locus YFL009W, strain cdc4, active compounds read low 0.967 | locus YFL029C, strain CAK1, active compounds read low 0.978 | locus YFR003C, strain YPI1, active compounds read low 0.981 | locus YFR019W, strain FAB1, active compounds read low 0.99 | locus YFR028C, strain CDC14, active compounds read low 0.981 | locus YGR040W, strain KSS1, active compounds read low 1.03 | locus YGR052W, strain FMP48, active compounds read low 1.06 | locus YGR092W, strain DBF2, active compounds read low 0.994 | locus YHR030C, strain SLT2, active compounds read low 0.951 | locus YHR079C, strain IRE1, active compounds read low 0.987 | locus YHR082C, strain KSP1, active compounds read low 1.15 | locus YHR205W, strain SCH9, active compounds read low 0.912 | locus YIL147C, strain SLN1, active compounds read low 0.975 | locus YJL095W, strain BCK1, active compounds read low 0.96 | locus YJL128C, strain PBS2, active compounds read low 0.925 | locus YJL157C, strain FAR1, active compounds read low 1.01 | locus YJR016C, strain ILV3, active compounds read low 0.985 | locus YJR066W, strain TOR1 (second series), active compounds read low 1.02 | locus YJR066W, strain TOR1, active compounds read low 1.11 | locus YKL048C, strain ELM1, active compounds read low 1 | locus YKL067W, strain YNK1, active compounds read low 1 | locus YKL101W, strain HSL1, active compounds read low 0.994 | locus YKL193C, strain SDS22, active compounds read low 0.971 | locus YKL203C, strain TOR2, active compounds read low 1.08 | locus YLR113W, strain HOG1, active compounds read low 0.953 | locus YLR133W, strain CKI1, active compounds read low 1 | locus YLR403W, strain SFP1, active compounds read low 0.964 | locus YML070W, strain DAK1, active compounds read low 1.02 | locus YMR001C, strain CDC5, active compounds read low 0.98 | locus YMR205C, strain PFK2 (second series), active compounds read low 0.995 | locus YMR277W, strain FCP1, active compounds read low 0.982 | locus YNL006W, strain LST8, active compounds read low 0.984 | locus YNL020C, strain ARK1, active compounds read low 1.01 | locus YNL161W, strain CBK1, active compounds read low 0.981 | locus YNL183C, strain NPR1, active compounds read low 1.14 | locus YNL207W, strain RIO2, active compounds read low 0.98 | locus YNL222W, strain SSU72, active compounds read low 0.983 | locus YNL307C, strain MCK1 (second series), active compounds read low 0.999 | locus YOL078W, strain AVO1, active compounds read low 0.975 | locus YOL136C, strain PFK27, active compounds read low 1 | locus YOR061W, strain CKA2, active compounds read low 0.99 | locus YOR119C, strain RIO1, active compounds read low 1.08 | locus YOR231W, strain MKK1, active compounds read low 1.06 | locus YOR329C, strain SCD5, active compounds read low 0.985 | locus YPL031C, strain PHO85, active compounds read low 1.01 | locus YPL153C, strain RAD53, active compounds read low 1.01 | locus YPL204W, strain HRR25, active compounds read low 1.02 | locus YPL209C, strain IPL1, active compounds read low 0.979 | locus YPL256C, strain CLN2, active compounds read low 0.987 | locus YPR025C, strain CCL1, active compounds read low 0.977 | locus YPR106W, strain ISR1, active compounds read low 0.986 | locus YPR111W, strain DBF20, active compounds read low 0.978 | strain NNK1, active compounds read low 0.983 | strain TSCII, active compounds read low 0.985
